Among the data in ChEMBL document CHEMBL4513216, “Probing the Open Global Health Chemical Diversity Library for Multistage-Active Starting Points for Next-Generation Antimalarials” (ACS Infect Dis, 2020) are INHIBITION values, retold here.

Screen size: about 69,000 compounds; about 8,600 (12%) showed an effect of 50% or more. The full list was thinned out, with strong results kept by preference.

The subject of the assay is Plasmodium berghei. The assay can be described thus: Screen against P. berghei liver stage (PbLuc), transformed with Luciferase, at 10uM. The class given is functional, HepG2. Particulars: tested at 10 uM.
In the case of `CN(C)CCN1C[C@@H]2CN(S(=O)(=O)c3cccs3)C[C@@H]2C1=O`, the INHIBITION is -9.74%.
In the case of `COCCC(=O)N(C)Cc1nc(C(F)(F)F)cs1` it was -26.8%; in that of `COc1ccccc1CCNC(=O)NCC(=O)Nc1cccnc1`, -21.8%; in that of `NC(=O)C1CCCN(C(=O)c2cccc(OCc3cscn3)c2)C1` (stereo not given), 24.05%.
Consider `Cc1cc(C(F)(F)F)c2c(=O)n(Cc3ccon3)n(C)c2n1`, for which the INHIBITION was 14.3%.
In the case of `Cc1cc(NCc2noc(C(C)C)n2)nc(-c2ccccc2)n1`, the INHIBITION is listed as 14.4%.
With `CNC(=O)[C@H]1C[C@H]2OCC[C@H]2N(CC2CC2)C1`, the INHIBITION was 10.5%.
For the compound `C1CN(CC2CCOCC2)Cc2c(COCC3CC3)nnn2C1`, the INHIBITION is 8.03%.
In the case of `C1CCC(NCC2(N3CCOCC3)CCSC2)C1` (stereo not given) it was 30.8%.
With `Cc1ccc(C(C)(O)CNC(=O)NCCc2ccc3c(c2)CCO3)o1` (stereo not given) the figure was 23.2%; with `COc1cccc(CC(=O)NC2CCCc3cn[nH]c32)c1` (stereo not given), 33.4%.
As for `Cc1cccc(CN2CCc3[nH]nc(C(=O)N4CCNC(=O)C4)c3C2)n1`, the INHIBITION stood at 49.7%.
With `CCn1cnnc1C1CCN(C(=O)COc2ccc(Cl)cc2)CC1` the figure was -37.7%; with `COc1cccc(CCC2CCCN(C(=O)c3ccccn3)C2)c1` (stereo not given), 43.7%.
With `CC(C)CNC(=O)CN1CCCC(c2ccc(C(=O)O)cc2)C1` (stereo not given), the INHIBITION was 33%.
Take `O=C(NCc1cccnc1)NCC(O)c1ccccc1C(F)(F)F` (stereo not given): the INHIBITION is 16.8%.
In the case of `Cc1c(C(=O)NC2CCCOC2)nnn1-c1ccc(Cl)cc1F` (stereo not given), the INHIBITION is given as 55.5%.
Take `Cn1c(=O)c2c(n3ncnc13)NC(=O)CC2c1ccc(F)cc1` (stereo not given): the INHIBITION is 54%.
In the case of `CN(Cc1cnn(C)c1)C(=O)NC1CCCC1` it was 8.38%; in that of `CC(C)N(Cc1ccccc1)C(=O)c1cc(C2CCCN2C)ccn1` (stereo not given), -18.9%.
As for `NC1(c2nc(-c3cccs3)cc(=O)[nH]2)CCCC1`, the INHIBITION stood at -35.8%.
In the case of `O=C(c1cscn1)N1C[C@@H](Oc2cccnc2)[C@H]2OCCC[C@H]21` it was 2.58%; in that of `CCN1CCCC1CNCc1cc2cc(OC)ccc2[nH]c1=O` (stereo not given), 72.2%; in that of `CN(C)c1ncccc1CNC(=O)NCc1cccs1`, 41.2%.
In the case of `CC(=O)c1cccc(OCCCC(=O)N(C)Cc2cccc(O)c2)c1`, the INHIBITION worked out at 23.5%.
For `Cn1cnc(S(=O)(=O)N2C[C@H](OCC3CC3)[C@H]3OCCC[C@H]32)c1`, the INHIBITION is recorded as 40.8%.
For `O=C(c1cc[nH]n1)N1CCC(c2cc(Nc3ccccn3)n[nH]2)CC1`, the INHIBITION is on record as -3.31%.
For `CN(Cc1noc(C2CC2)n1)C1CCN(CCc2cccs2)C1` (stereo not given), the INHIBITION was 43.2%.
For `CC(C)n1cnc2c1C(C(=O)NCCC#N)N(Cc1ccccc1)CC2` (stereo not given), the INHIBITION is recorded as 15.1%.
In the case of `CC(C)Cn1nnnc1SC(C(=O)NCc1cccnc1)C(C)C` (stereo not given) it was 16.9%.
Take `Cc1cn[nH]c1C1CCCCN1C(=O)CCc1ccc(F)cc1` (stereo not given): the INHIBITION amounted to 2.6%.
With `Cc1c(C(=O)N2CCOCC2)n(C)c2ccc(Cl)cc12` the figure was -1.3%; with `CN1CCC(NC(=O)Nc2ccc(Cl)c(F)c2)C1=O` (stereo not given), -6.39%.
On to `Cc1cccc(OCCC(=O)NC(C)c2nnc3n2CCC3)c1` (stereo not given), for which the INHIBITION was 26.4%.
With `NC(=O)C1CCN(C(=O)NCCOc2ccc3c(c2)CCC3)CC1`, the INHIBITION is 5.45%.
For the compound `Cc1nc(C)n(CC2CCCN(c3ncnc4c3CCC4)C2)n1` (stereo not given), the INHIBITION was 80.8%.
For the compound `COc1cnc(CSc2nnc(C)s2)cc1OCC(=O)NC1CCCC1`, the INHIBITION is 43.3%.
With `CC(C)N(C)C(=O)C1=NOC2(CCN(C(=O)c3ccc(Cl)cc3)C2)C1` (stereo not given) the figure was -6.53%.
In the case of `NC(=O)CN1CCC(c2cncc(-c3cccc(Cl)c3)n2)CC1`, the INHIBITION is given as -40.6%.
With `CN(Cc1ccccc1)c1ncccc1CNC1CCCC1`, the INHIBITION is listed as 20.4%.
With `CCN1CCCC1CNCc1cc2cc3c(cc2[nH]c1=O)OCCO3` (stereo not given), the INHIBITION is 58.2%.
As for `CC(C)OCCCN(CC(=O)N1CCNCC1)C(=O)c1cccc(Cl)c1`, the INHIBITION was found to be 25.9%.
For `CC(C)c1nc(C(=O)N2CCOCC2CC(=O)c2ccco2)cs1` (stereo not given), the INHIBITION was 37.4%.
With `CCOc1ccc(C(F)(F)F)cc1NCc1cc(C)on1` the figure was 64.7%; with `CC(C)n1ccnc1CN1C(=O)OC[C@@H]1c1ccccc1`, 42.6%; with `COc1ccc(C)cc1CN1CCn2cccc2C1C` (stereo not given), 84.2%.
In the case of `COc1ccc(CNC(=O)Nc2cccnc2N2CCCC2)cc1OC`, the INHIBITION is on record as 31.2%.
Take `COc1ccc(Cn2cc(C(=O)N(C)CCN(C)C)nn2)cc1`: the INHIBITION is given as 28.5%.
In the case of `Cc1nc(N(C)C)nc(-c2cccc(-c3ccn(CCCO)n3)c2)c1C` it was 14.9%; in that of `COc1cccc(OCCNCc2ccccc2)c1`, 51.5%.
With `O=C(CCc1nc2cc(Br)cnc2[nH]1)NCCCn1ccnc1`, the INHIBITION was determined as -7.28%.
`CC1C(=O)NCCN1CCOc1ccc(C#N)cc1` (stereo not given): the INHIBITION turned out to be -17.2%.
In the case of `CCCC(=O)N1CC[C@@H]2[C@H](CC1)N(Cc1cccc(C)n1)CCS2(=O)=O` it was 57.1%; in that of `CC(C)n1[nH]c(=O)c2c1NC(=O)CSC2c1ccc(OCC(N)=O)cc1` (stereo not given), 6.83%.
Take `Cc1ccc(-c2nc(CN3CCCC3Cn3cncn3)cs2)o1` (stereo not given): the INHIBITION was -15.5%.
Take `O=C(NCc1csc2ccc(Cl)cc12)c1cc2n(n1)CCNC2`: the INHIBITION is 44.4%.
Consider `CN(C)c1cccc(C(=O)N2C[C@@H]3CC[C@H]2CN(C(=O)C2CCC2)C3)c1`, for which the INHIBITION is 50.3%.
On to `Cc1ccnc(C2CCN(CCCOc3ccccc3F)C2)n1` (stereo not given), for which the INHIBITION came out at 13.5%.
`Cc1nc2[nH]cnc(NCCN3CCCC3)c-2n1`: the INHIBITION amounted to 29.7%.
With `CCNc1c(NC(=O)C2CC2)c(=O)oc2ccccc12` the figure was -21.9%.
Take `CN1CC2(CCN(C(=O)CCc3nc4cccnc4n3C)C2)OC1=O` (stereo not given): the INHIBITION is -19.1%.
With `CC(C)CN1CCn2nc(CNc3ncnc4[nH]cnc34)cc2C1` the figure was 33%; with `Cc1noc([C@H]2C[C@H]3CN(C(=O)Cc4ccsc4)CC[C@H]3O2)n1`, -14.1%.
Turning to `c1cncc(NCCNC2CCCNC2)c1` (stereo not given), the INHIBITION is recorded as 4.95%.
Take `Cc1nn(C)c2nc(N(CCN(C)C)CC3CCCO3)sc12` (stereo not given): the INHIBITION is reported as 35.3%.
In the case of `CCn1cc(CN2CCN(CC(O)c3ccc(C)cc3C)CC2)c(C)n1` (stereo not given) it was 28%.
In the case of `Cn1cc(-c2csc(N3CCCCCC3)n2)cn1` it was 79.8%.
With `Cc1noc(C2CCCN(C(=O)c3cc(Cl)c(Cl)n3C)C2)n1` (stereo not given) the figure was 51.4%; with `O=C1CCCN1CC1CN(C(=O)N2CCOCC2)Cc2nccn2C1` (stereo not given), 34.4%; with `Nc1nc2c(c(NC3CCCC3)n1)CCN(C(=O)C1CCOC1)CC2` (stereo not given), 97.2%.
As for `Cn1ccnc1CN1CCC2(CC1)CN(c1ccccc1)C(=O)CO2`, the INHIBITION is -4.88%.
With `O=C(CCc1nnc(-c2ccsc2)o1)NCC1CCN(C2CC2)C1` (stereo not given) the figure was -6.04%.
For the compound `COc1cccc(Oc2nc(C)c(C(=O)O)s2)c1OC`, the INHIBITION turned out to be 45.5%.
Turning to `CN(C)C(=O)COC1COC2(CCN(c3cccc(F)c3)CC2)C1` (stereo not given), the INHIBITION is 42.7%.
Turning to `CC(=O)NCCn1ccnc1-c1cccc(C(C)N(C)C)c1` (stereo not given), the INHIBITION turned out to be 30.3%.
Take `CCOC[C@@H]1CCC[C@]12CN(S(=O)(=O)c1cn(C)cn1)CCO2`: the INHIBITION turned out to be 35.5%.
In the case of `O=C1COC2(CCN(c3ncccn3)CC2)CN1c1ccsc1`, the INHIBITION is recorded as 26.5%.
As for `COCCC(=O)N1CCc2c(CNc3ncccn3)cncc2C1`, the INHIBITION is reported as 53.4%.
With `C[C@H]1CN2C[C@H](O)CC2CN1Cc1ccc2nccnc2c1` (stereo not given in full) the figure was 17.4%.
In the case of `O=C(NCCOc1ccc2c(c1)OCO2)N1CCCC(CO)C1` (stereo not given), the INHIBITION is given as -27.8%.
With `Cc1cc(C(=O)N2CCCC(c3nc(C)no3)C2)on1` (stereo not given), the INHIBITION was 20%.
In the case of `Cc1cnn(CCNCC(O)c2cccc(Br)c2)c1` (stereo not given), the INHIBITION is recorded as 16.8%.
With `CCOCCNc1nc(C2CCCC2)nc2c1cnn2C`, the INHIBITION is 2.3%.
In the case of `Cc1nc(COCC2CN(C(=O)N(C)C)Cc3nccn3C2)cs1` (stereo not given) it was 45.4%; in that of `CCOc1cc(C)nc(N2CCN(C(=O)c3ccncc3)CC2)n1`, 33.8%.
Take `CCOc1cc(NC(=O)N(C)Cc2ncnn2C)ccc1C`: the INHIBITION is 50.1%.
As for `CC(C)Cc1noc(CN2CCN(C(=O)c3cccs3)CC2)n1`, the INHIBITION was 0.891%.
Turning to `CN(CCc1cccs1)CCc1nccs1`, the INHIBITION is given as 5.11%.
For `COc1coc(CN2CCCC3(CCC(=O)N(C4CC4)C3)C2)cc1=O` (stereo not given), the INHIBITION is recorded as 53.6%.
With `CCn1ncc2c1C(COC)N(C(=O)c1ccc3c(c1)OCO3)CC2` (stereo not given) the figure was -33%; with `c1ccc(-c2nnc(CN3CCCC3Cn3cncn3)o2)cc1` (stereo not given), -41.6%.
For `O=C1CC2(CCN(CCCO)CC2)CN1Cc1ccc(F)c(F)c1`, the INHIBITION stood at 36.8%.
On to `CC[C@H](C)Nc1nccc(-c2cnc3sc(C)cn3c2=O)n1`, for which the INHIBITION is recorded as 39.7%.
Regarding `Cc1ccccc1CC(=O)N(C)C1CCN(c2ccccn2)CC1`, the INHIBITION was 42.9%.
With `c1cncc(CNc2ccc3nc(C4CCNCC4)nn3c2)c1`, the INHIBITION is given as 29.4%.
With `CN(C)c1ccc(CN(CCCn2ccnc2)Cc2c[nH]cn2)cc1`, the INHIBITION came out at 80.2%.
With `Cn1ccc(CNC(=O)Nc2ccc(S(=O)(=O)C(F)F)cc2)c1` the figure was 30.4%.
Regarding `c1ccc(OCc2nnn3c2CN(c2ncccn2)CCC3)nc1`, the INHIBITION is 57.1%.
In the case of `Nc1nc2c(c(N3CCCC3)n1)CCN(Cc1ccccn1)CC2`, the INHIBITION is reported as 41.5%.
For `O=C(N1CCCC1)N1Cc2nccn2CC(COc2cccnc2)C1` (stereo not given), the INHIBITION is reported as -21.1%.
For `Nc1nc(CC(=O)N2CCCC(CCc3cccc(F)c3)C2)cc(=O)[nH]1` (stereo not given), the INHIBITION is 7.3%.
In the case of `CCc1ccc(S(=O)(=O)N2Cc3c(CN(C)C)nn(C)c3C2)cc1`, the INHIBITION was 72%.
As to `CN1CCOC(C(=O)Nc2nc(-c3ccccc3F)n[nH]2)C1` (stereo not given), the INHIBITION is reported as -35.9%.
On to `c1ccc(-n2ccc(CN3CCCC3Cn3cccn3)n2)cc1` (stereo not given), for which the INHIBITION was found to be 36.4%.
With `Cc1cc(C)n(C2CCCN(C(=O)CCCc3ccccn3)C2)n1` (stereo not given), the INHIBITION was found to be 16.9%.
For the compound `CN1CCC(c2cccc(Cc3ccc(F)cc3)n2)CC1`, the INHIBITION worked out at 35.8%.
For the compound `CC(=O)NCC(=O)N1Cc2cnc(CC(C)C)nc2C1`, the INHIBITION stood at 60.3%.
Consider `Cc1ncc(CN2CCC3(CC2)CC(=O)N(C)C3)cn1`, for which the INHIBITION amounted to 55.9%.
For `CC(C)C(C(=O)N1CCC(Nc2cccnn2)CC1)n1cncn1` (stereo not given), the INHIBITION is recorded as 57.2%.
In the case of `O=C(c1cccc(Cn2ccnc2)c1)N1CCCC(n2cccn2)C1` (stereo not given) it was 56.55%.
